We go through eight compounds from ChEMBL document CHEMBL3988442, “University of Dundee, Small-Polar-MMV Screening Library” (2021).

For some of these results: Results with a measured potency or affinity are listed apart.

Holding throughout (design): scale not given: direction of the effect not stated beside the values
The target of assay [1] is Protein translocase subunit SecA (Escherichia coli (strain K12)) (UniProt P10408). Put plainly: Assay to Identify E. coli SecA ATPase Inhibitors. Type of assay: functional. To be noted: 30 µM.
Assay [2] deals with T1, Ubiquitin-activating enzyme e1, putative (Leishmania donovani (strain BPK282A1)) (UniProt E9BSI1).
T1 sequence (whole entry): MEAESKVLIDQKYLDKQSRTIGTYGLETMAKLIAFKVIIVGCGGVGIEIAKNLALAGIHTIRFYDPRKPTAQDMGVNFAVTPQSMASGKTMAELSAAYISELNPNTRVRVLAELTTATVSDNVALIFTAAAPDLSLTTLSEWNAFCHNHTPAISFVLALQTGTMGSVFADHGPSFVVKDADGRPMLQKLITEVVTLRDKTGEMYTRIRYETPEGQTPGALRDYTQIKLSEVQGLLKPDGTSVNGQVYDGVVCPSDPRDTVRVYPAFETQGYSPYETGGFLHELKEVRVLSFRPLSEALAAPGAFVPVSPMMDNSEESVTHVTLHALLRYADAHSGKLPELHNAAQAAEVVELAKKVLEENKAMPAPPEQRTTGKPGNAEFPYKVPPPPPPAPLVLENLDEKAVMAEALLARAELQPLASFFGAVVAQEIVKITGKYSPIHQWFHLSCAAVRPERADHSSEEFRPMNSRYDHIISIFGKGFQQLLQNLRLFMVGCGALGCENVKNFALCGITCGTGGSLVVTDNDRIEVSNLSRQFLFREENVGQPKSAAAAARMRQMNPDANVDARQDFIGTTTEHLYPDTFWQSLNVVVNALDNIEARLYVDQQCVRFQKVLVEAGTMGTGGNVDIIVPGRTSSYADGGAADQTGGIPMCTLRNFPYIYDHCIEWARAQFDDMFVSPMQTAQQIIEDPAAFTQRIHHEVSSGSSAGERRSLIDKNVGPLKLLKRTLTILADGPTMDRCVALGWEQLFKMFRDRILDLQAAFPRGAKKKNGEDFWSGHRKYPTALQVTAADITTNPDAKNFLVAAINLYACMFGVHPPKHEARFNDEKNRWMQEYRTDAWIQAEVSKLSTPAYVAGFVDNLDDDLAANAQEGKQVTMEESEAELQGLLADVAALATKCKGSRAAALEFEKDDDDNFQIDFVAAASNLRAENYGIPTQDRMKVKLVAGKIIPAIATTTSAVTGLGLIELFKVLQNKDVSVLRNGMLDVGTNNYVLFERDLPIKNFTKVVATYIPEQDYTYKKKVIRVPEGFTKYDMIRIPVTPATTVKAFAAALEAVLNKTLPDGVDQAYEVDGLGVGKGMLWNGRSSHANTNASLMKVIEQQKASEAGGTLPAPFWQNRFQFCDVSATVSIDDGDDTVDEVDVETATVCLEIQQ
The assay can be described thus: Leishmania donovani Ubiquitin Activating Enzyme (LdE1). Type of assay: functional. Particulars: 30 µM.

Assay [3] concerns the target AMP-activated protein kinase, AMPK (Homo sapiens) (UniProt P54646+O43741+P54619+Q9UGJ0+Q9Y478+Q13131+Q9UGI9). The assay can be described thus: AMP-dependent Kinase enzyme assay. An in vitro enzyme assay that detects ADP turnover that is directly proportional to AMPK activity. This uses naive AMPK that is activated during the assay with MK-8722. It is filed as functional. To be noted: 30 µM.

The target in assay [4] is Sialic acid-binding Ig-like lectin 9 (Homo sapiens) (UniProt Q9Y336). The assay can be described thus: Hs-Siglec9 ALPHAscreen SOP 20170721. Particulars: 10 µM.
A further assay concerns Trypanosoma cruzi. The assay can be described thus: Trypanosoma cruzi phosphomannomutase and mannose-1-phosphate guanylyltransferase assay. Type of assay: functional. To be noted: 10 µM.
Assay [5] has as its target T2, Arginase-2, mitochondrial (Homo sapiens) (UniProt P78540).
T2 sequence (whole entry): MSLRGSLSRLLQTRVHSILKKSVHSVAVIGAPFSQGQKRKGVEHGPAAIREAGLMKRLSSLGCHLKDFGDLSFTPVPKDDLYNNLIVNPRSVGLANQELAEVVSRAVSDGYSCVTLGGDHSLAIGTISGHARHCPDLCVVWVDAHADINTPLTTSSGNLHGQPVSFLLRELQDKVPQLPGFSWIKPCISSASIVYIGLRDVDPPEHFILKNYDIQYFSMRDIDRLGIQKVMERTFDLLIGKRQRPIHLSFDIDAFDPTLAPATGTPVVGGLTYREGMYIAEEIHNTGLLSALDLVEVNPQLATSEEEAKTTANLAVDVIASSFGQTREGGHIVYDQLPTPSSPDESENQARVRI
Put plainly: in vitro enzyme assay to detect the production of urea directly proportional to the activity of Arginase II. Further: in the data most compounds retested in dose-response had high values. To be noted: 33.3 µM. Type of assay: functional.

Assay [6] deals with T3, Proteasome subunit beta (Trypanosoma cruzi) (UniProt O96673).
T3 sequence (whole entry): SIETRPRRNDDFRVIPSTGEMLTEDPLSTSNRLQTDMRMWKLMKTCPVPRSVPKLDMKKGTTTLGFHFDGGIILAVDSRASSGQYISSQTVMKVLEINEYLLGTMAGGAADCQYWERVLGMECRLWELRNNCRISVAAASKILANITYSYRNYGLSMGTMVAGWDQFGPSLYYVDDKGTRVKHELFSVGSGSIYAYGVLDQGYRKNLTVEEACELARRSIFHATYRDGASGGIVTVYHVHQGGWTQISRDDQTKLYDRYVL
Put plainly: Trypanosoma cruzi proteasome chymotrypsin-like activity (TcProtChymo) assay. Further: in the data most compounds retested in dose-response had high values. It is filed as functional. To be noted: 9.37 µM.

A further assay is filed under the species Homo sapiens. Put plainly: To identify inhibition of the IFN signalling (Jak-Stat) pathway via expression of an eGFP reporter gene under the control of an IFN-stimulated response element (ISRE) containing MxA promoter. Type of assay: functional. To be noted: 30 µM.
Assay [7] addresses T4, Tyrosyl-tRNA synthetase, putative (Trypanosoma cruzi (strain CL Brener)) (UniProt Q4DSP6).
T4 sequence (whole entry): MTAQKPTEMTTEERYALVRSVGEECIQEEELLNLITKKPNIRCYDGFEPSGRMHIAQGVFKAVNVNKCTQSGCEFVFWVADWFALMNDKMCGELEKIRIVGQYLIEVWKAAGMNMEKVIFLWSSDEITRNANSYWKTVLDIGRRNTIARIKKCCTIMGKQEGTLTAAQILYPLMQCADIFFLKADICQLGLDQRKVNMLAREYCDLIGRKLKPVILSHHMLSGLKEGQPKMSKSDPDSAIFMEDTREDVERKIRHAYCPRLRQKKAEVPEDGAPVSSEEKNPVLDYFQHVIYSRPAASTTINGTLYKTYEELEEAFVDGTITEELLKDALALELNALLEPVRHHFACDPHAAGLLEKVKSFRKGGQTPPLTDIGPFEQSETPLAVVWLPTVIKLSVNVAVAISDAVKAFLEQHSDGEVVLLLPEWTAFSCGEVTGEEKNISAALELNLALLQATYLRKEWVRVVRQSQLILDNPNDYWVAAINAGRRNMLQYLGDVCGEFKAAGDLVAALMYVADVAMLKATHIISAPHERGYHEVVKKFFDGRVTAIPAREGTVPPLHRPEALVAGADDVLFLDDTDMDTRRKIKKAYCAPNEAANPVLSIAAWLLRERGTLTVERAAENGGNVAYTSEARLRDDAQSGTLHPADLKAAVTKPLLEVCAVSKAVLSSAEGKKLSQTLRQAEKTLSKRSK
The assay can be described thus: Trypanosoma cruzi tyrosyl tRNA synthetase (TcYRS) _High Tyrosine SOP. Further: in the data most compounds retested in dose-response had high values. It is filed as functional. Particulars: 30 µM.

For assay [8], the target named is T4, Tyrosyl-tRNA synthetase, putative (Trypanosoma cruzi (strain CL Brener)). Put plainly: Trypanosoma cruzi tyrosyl tRNA synthetase (TcYRS) SOP. Type of assay: functional. To be noted: 30 µM.
Assay [9] concerns the target Chromo domain-containing protein 1 (Saccharomyces cerevisiae (strain ATCC 204508 / S288c) (Baker's yeast)) (UniProt P32657). The assay can be described thus: ScCHD-1 Enzyme Inhibition Assay. Further: in the data most compounds retested in dose-response had high values. Type of assay: functional. Particulars: 30 µM.

Chain of Sialic acid-binding Ig-like lectin 9 (Homo sapiens) (Q9Y336 whole entry): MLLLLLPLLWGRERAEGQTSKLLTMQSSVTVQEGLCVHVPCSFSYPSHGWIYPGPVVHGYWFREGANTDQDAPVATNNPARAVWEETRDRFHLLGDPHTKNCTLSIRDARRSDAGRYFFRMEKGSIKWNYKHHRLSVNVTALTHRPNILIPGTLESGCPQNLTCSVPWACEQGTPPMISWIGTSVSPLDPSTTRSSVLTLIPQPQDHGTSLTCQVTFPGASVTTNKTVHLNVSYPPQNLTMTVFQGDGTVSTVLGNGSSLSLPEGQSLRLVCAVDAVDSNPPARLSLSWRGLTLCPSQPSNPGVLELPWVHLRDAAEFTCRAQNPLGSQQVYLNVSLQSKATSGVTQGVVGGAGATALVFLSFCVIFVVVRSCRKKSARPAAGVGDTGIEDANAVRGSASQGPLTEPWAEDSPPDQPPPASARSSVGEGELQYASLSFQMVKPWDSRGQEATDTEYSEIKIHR
Chain of Protein translocase subunit SecA (Escherichia coli (strain K12)) (P10408 whole entry): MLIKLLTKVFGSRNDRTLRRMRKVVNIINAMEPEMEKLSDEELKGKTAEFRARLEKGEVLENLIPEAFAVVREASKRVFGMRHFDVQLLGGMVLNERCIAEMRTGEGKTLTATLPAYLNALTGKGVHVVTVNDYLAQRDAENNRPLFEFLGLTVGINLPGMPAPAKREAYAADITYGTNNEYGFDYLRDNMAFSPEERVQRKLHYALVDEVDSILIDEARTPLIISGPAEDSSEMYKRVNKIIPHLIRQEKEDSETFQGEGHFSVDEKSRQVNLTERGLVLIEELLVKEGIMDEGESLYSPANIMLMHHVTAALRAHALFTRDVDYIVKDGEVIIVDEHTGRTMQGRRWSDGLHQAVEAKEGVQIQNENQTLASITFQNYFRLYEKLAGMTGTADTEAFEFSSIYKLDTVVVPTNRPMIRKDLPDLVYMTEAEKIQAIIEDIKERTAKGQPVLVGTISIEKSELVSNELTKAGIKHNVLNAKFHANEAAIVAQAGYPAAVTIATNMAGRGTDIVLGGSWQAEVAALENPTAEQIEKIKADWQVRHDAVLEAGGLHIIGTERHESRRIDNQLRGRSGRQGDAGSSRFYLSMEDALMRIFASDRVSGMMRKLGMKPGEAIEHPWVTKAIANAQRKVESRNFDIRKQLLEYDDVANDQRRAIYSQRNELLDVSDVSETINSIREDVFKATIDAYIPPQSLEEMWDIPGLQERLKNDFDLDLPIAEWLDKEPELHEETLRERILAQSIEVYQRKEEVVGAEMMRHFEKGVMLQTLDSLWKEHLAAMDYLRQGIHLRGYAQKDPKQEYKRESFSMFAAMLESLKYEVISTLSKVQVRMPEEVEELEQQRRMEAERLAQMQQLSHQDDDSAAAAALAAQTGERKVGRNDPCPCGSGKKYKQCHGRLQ
Chain of Chromo domain-containing protein 1 (Saccharomyces cerevisiae (strain ATCC 204508 / S288c) (Baker's yeast)) (P32657 whole entry, the tested form may be a part): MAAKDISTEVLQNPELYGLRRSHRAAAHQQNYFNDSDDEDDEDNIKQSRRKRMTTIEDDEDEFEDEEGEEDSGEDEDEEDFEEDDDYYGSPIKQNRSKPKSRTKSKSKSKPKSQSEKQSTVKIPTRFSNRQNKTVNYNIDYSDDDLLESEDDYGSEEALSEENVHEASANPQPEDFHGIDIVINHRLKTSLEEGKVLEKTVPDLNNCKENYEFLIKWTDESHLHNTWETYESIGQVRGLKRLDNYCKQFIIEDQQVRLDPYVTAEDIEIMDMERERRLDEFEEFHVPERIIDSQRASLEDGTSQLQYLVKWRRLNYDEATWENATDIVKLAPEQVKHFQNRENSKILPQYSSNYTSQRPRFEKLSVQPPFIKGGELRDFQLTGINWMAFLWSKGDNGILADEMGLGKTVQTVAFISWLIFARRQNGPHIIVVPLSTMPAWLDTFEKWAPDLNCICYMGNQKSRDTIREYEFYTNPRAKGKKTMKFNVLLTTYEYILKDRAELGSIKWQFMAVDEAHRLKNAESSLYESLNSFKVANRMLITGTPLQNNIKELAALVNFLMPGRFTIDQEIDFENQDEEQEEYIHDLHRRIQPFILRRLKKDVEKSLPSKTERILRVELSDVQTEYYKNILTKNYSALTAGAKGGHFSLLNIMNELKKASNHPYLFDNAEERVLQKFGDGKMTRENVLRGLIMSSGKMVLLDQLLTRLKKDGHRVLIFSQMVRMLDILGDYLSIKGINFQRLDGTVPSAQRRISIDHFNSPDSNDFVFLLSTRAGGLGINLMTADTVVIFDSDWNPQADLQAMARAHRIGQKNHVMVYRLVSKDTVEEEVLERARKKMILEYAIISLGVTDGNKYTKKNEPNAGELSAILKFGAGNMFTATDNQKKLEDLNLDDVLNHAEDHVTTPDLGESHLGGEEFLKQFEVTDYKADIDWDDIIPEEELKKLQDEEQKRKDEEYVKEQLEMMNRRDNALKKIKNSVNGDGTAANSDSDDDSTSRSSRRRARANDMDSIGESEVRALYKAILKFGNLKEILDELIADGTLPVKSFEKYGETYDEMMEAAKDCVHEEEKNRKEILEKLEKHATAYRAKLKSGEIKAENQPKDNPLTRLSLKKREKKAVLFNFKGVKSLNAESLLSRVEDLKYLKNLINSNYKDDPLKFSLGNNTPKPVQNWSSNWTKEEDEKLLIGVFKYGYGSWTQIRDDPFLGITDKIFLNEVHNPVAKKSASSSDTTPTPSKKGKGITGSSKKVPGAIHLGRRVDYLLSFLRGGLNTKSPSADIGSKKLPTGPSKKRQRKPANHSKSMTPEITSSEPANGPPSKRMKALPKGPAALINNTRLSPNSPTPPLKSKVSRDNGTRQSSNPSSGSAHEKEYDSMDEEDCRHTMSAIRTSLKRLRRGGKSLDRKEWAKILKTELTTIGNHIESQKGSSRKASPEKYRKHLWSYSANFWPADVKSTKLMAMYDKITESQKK

In the case of `Cn1ccc(CN2CCC(CO)CC2)cc1=O`, the Percent Effect was -3.9% in assay [1]; -1.27% in assay [2]; 2.26% in assay [3]; 0.971% in [4]; -4.41% with Trypanosoma cruzi; 2.8% in assay [5]. The Percent Effect was 1.03% in [6]; 26.1% in the assay filed under Homo sapiens; -2.08% in [7]; 10.1% in assay [8]; -1.56% in [9].

Regarding `COc1cccc2ccn(CCC(=O)N3CCCC(C(=O)O)C3)c12` (stereo not drawn), the Percent Effect in assay [1] is -7.04%; in [2], 21.1%; in assay [3] it was 5.95%; in assay [4] it was -0.508%; in the assay on Trypanosoma cruzi it was 3.8%; in [5] it was -1.18%. In addition, the Percent Effect was 14.1% in [6]; 6.03% in the assay filed under Homo sapiens; 2.13% in [7]; 10.4% in assay [8]; -7.67% in [9].

In the case of `NC(=O)NCC(=O)N1C[C@H]2CC[C@@H]1CN(C1Cc3ccccc3C1)C2`, the Percent Effect in assay [1] is -3.92%; in assay [2] it was 10.8%; in assay [3], -25.8%; in [4] it was 17.9%; in the assay on Trypanosoma cruzi, -0.88%; in assay [5] it was -3.23%. The Percent Effect in assay [6] was 14%; in the assay listed under Homo sapiens, 3.96%; in assay [7], 5.38%; in [8], 13.6%; in assay [9], -4.63%.

In the case of `CC(OCC1CC1)C(=O)N1CCCN(c2ncccc2C#N)CC1` (stereo not drawn), the Percent Effect in [1] is -5.69%; in assay [2] it was 23.7%; in assay [3] it was -5.36%; in assay [4], -8.93%; in the assay on Trypanosoma cruzi it was -0.0934%; in assay [5] it was -8.99%. Moreover, the Percent Effect in [6] was 2.79%; in the assay filed under Homo sapiens, -5.09%; in assay [7], 6.4%; in [8], -8.64%; in [9], -5.69%.

Turning to `Cc1nc(NCCc2ccc(Cl)cc2)cc(C(=O)N2CCCCC2)n1`, the Percent Effect in assay [1] was -1.97%; in [2] it was 7.79%; in [3] it was 7.85%; in assay [4] it was -0.26%; with Trypanosoma cruzi, -8.16%; in assay [5], -16.6%. Moreover, the Percent Effect in assay [6] was 22.6%; in the assay listed under Homo sapiens, 10.8%; in [7], 0%; in assay [8], 1.24%; in assay [9], -2.69%.

As for `O=C(CCc1cccc(F)c1F)N1CCN(Cc2ccco2)CC1`, the Percent Effect in assay [1] was 0.132%; in [2], 2.7%; in assay [3], -1.7%; in assay [4] it was 9.76%; in the assay with Trypanosoma cruzi, 3.48%; in assay [5], 0.476%. Further, the Percent Effect was 10.3% in assay [6]; 0.925% in the assay filed under Homo sapiens; 0.529% in assay [7]; -2.44% in assay [8]; -2.5% in [9].

As for `CCn1cnnc1C1CCN(C(=O)c2ccc3cc[nH]c3c2)CC1`, the Percent Effect was -5.68% in assay [1]; 7.89% in [2]; 11.4% in assay [3]; 8.5% in assay [4]; -3.21% in the assay with Trypanosoma cruzi; 3.55% in assay [5]. In addition, the Percent Effect in assay [6] is 11%; in the assay listed under Homo sapiens, -5.37%; in assay [7] it was -2.13%; in assay [8], 7.79%; in assay [9] it was -4.05%.

With `COc1ccc(OC)c(-c2nc(CN(C)Cc3nncn3C)c(C)o2)c1`, the Percent Effect in assay [1] was -4.01%; in assay [2] it was 11%; in assay [3], 12%; in assay [4], -0.646%; with Trypanosoma cruzi it was -1.57%; in [5] it was 0.909%. For the same compound, the Percent Effect was 13.7% in assay [6]; -0.225% in the assay filed under Homo sapiens; 7.53% in [7]; 15% in assay [8]; -5.1% in assay [9].
